Measurements reported in PubChem BioAssay (Tox21).
Values joined by “and” are separate entries in the source; they are usually repeats but may differ in a detail not shown here. Equal entries are not always repeated. Inconclusive results are not listed. Some compounds were tested as several samples or in several runs, with calls that do not always agree. Active and inactive are the calls of the source. Unless noted, calls follow the shape of the dose curve; as a rule, active = well fitted curve in the direction sought with a large enough effect in the repeat runs; inconclusive = weak or mixed curves; inactive = no such curve, though single readings can be large; an effect the other way counts as inactive or inconclusive.

Assays:
[1] = qHTS assay to identify small molecule agonists of the progesterone receptor (PR) signaling pathway - cell viability counter screen (AID 1346799; calls by dose curve; also: nearly all actives have a fitted effect of over 45% in size; also: potency is read from the fitted curve at half-maximal effect)
Summary of the method: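 In parallel with the beta-lactamase readout, cytotoxicity toward PR-UAS-bla HEK293T cells was measured by CellTiter-Glo luminescence following 16 hr compound incubation in 2% charcoal-stripped FBS medium.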

[2] = qHTS assay to identify small molecule antagonists of the TGF-beta/Smad signaling pathway - cell viability counter screen (AID 1346824); also: nearly all actives have a fitted effect of over 50% in size
Summary of the method: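 SBE-bla HEK 293T cells, incubated overnight, then compound plus 0.25 ng/mL TGF-beta1 (stock added) for 5 hr at 37 C. Viability was read in the same wells by CellTiter-Glo luminescence after 30 min at room temperature.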

[3] = qHTS assay to identify small molecule agonists of the TGF-beta/Smad signaling pathway - cell viability counter screen (AID 1346829); also: top concentration of the series differs between compounds; nearly all actives have a fitted effect of over 45% in size
Summary of the method: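 Luminescence from CellTiter-Glo, read after a 30 min room-temperature incubation, gives cell viability of SBE-bla HEK 293T cells treated 5 hr with compounds at 37 C.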

[4] = qHTS assay to identify small molecule agonists of the TGF-beta/Smad signaling pathway (AID 1346859; active = well fitted activation curve with a large enough effect in the signal ratio in the repeat runs, not every such curve was filed as active; the % refers to the signal ratio; also: series mostly up to about 77 µM)
Summary of the method: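 After overnight seeding, SBE-bla HEK 293T cells are dosed with compounds in DMSO and kept 5 hr at 37 C, 5% CO2. LiveBLAzer-type FRET substrate is then applied for 2 hr at room temperature.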

[5] = target: Thyrotropin-releasing hormone receptor (Homo sapiens) (UniProt P34981); assay: qHTS assay to identify small molecule antagonists of the thyrotropin-releasing hormone receptor (TRHR) signaling pathway (AID 1346877; active = well fitted inhibition curve with a large enough effect in the repeat runs, not every such curve was filed as active; also: series mostly up to about 51 µM)
Thyrotropin-releasing hormone receptor (Homo sapiens), sequence (P34981 whole entry, looked up): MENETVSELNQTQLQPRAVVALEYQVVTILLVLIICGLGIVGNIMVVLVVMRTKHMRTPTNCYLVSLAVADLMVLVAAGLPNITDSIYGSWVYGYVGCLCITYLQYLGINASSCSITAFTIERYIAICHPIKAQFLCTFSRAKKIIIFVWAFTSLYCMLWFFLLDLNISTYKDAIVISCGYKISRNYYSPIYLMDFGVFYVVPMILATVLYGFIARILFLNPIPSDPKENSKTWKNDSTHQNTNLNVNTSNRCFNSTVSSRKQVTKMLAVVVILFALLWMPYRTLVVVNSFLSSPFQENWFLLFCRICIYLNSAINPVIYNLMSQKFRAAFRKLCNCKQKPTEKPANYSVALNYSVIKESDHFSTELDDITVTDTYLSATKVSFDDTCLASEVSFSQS
Summary of the method: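 Following an 18 h incubation at 37 °C and a 2 h calcium dye load, TRHR-HEK293 cells were exposed to compound (5 min, room temperature) and challenged with TRH, 1 nM final.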

[6] = target: Thyrotropin-releasing hormone receptor (Homo sapiens) (UniProt P34981); assay: qHTS assay to identify small molecule agonists of the thyrotropin-releasing hormone receptor (TRHR) signaling pathway (AID 1346891; calls by dose curve; also: potency is read from the fitted curve at half-maximal effect;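 as to activation: HEK293 cells expressing TRHR with calcium dye readout; series mostly up to about 58 µM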)
Summary of the method: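 Compounds were tested as agonists at 15 concentrations, in triplicate, on TRHR-Hek293 cells; calcium-sensitive dye fluorescence was recorded for 3 min following addition.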

[7] = Human pregnane X receptor (PXR) small molecule agonists, qHTS cell viability counter screen (AID 1346977); also: nearly all actives have a fitted effect of over 50% in size
Summary of the method: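 Viability counter screen: CellTiter-Fluor signal in PXR-Luc HepG2 cells, 24hr compound exposure, 37C, 5% CO2.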

[8] = Caspase-3/7 induction in HepG2 cells by small molecules, qHTS assay (AID 1346978); also: nearly all actives have a fitted effect of over 15% in size
Summary of the method: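 Wild-type HepG2 cells, 2,000/well, settled 5 hr at 37 C and 5% CO2, then compound-treated for 17 hr; caspase-3/7 activity read by luminescent Caspase-Glo 3/7 after 30 min at room temperature.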

[9] = Caspase-3/7 induction in CHO-K1 cells by small molecules, qHTS cell viability counter screen (AID 1346979); also: nearly all actives have a fitted effect of over 35% in size
Summary of the method: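 Viability readout by fluorescence (CellTiter-Fluor) on wild-type CHO-K1 cells exposed for 16hr at 37C and 5% CO2 to compounds delivered in DMSO; reagent incubated 1hr before reading.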

[10] = Caspase-3/7 induction in CHO-K1 cells by small molecules, qHTS assay (AID 1346980); also: nearly all actives have a fitted effect of over 15% in size
Summary of the method: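 Wild-type CHO-K1 cells exposed to compounds for 17hr at 37 C, 5% CO2. Caspase-3/7 activity then measured by Caspase-Glo 3/7 luminescence after 30min at room temperature.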

[11] = Caspase-3/7 induction in HepG2 cells by small molecules, qHTS cell viability counter screen (AID 1346981); also: series mostly up to about 92 µM; nearly all actives have a fitted effect of over 30% in size
Summary of the method: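 Viability determined by CellTiter-Fluor fluorescence in HepG2 wells also used for the luminescent Caspase-Glo 3/7 read. Compounds were present for 16 hr at 37 C, 5% CO2 before reagent addition.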

[12] = target: Nuclear receptor subfamily 1 group I member 2 (Homo sapiens) (UniProt O75469); assay: Human pregnane X receptor (PXR) small molecule agonists, qHTS assay (AID 1346982); also: nearly all actives have a fitted effect of over 35% in size; also: potency is read from the fitted curve at half-maximal effect
Nuclear receptor subfamily 1 group I member 2 (Homo sapiens), sequence (O75469 whole entry, looked up): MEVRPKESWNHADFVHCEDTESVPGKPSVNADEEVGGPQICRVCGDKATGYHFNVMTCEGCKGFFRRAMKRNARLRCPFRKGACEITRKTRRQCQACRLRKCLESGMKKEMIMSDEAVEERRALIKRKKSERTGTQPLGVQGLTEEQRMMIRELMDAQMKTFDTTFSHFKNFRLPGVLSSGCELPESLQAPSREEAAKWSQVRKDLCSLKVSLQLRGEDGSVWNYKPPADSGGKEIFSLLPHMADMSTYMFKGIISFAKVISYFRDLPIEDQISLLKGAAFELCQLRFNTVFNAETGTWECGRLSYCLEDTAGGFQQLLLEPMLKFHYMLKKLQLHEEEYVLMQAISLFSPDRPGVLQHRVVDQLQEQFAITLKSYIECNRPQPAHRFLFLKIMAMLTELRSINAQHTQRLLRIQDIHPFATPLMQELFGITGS
Summary of the method: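 Compound-induced hPXR transactivation of a CYP3A4 luciferase reporter was scored in HepG2 PXR-Luc cells over 24 hr at 37 C, 5% CO2, by luminescence.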

[13] = target: Acetylcholinesterase (Homo sapiens) (UniProt P22303); assay: Acetylcholinesterase (AChE) small molecule antagonists: fluorescence cell-based qHTS assay (AID 1347398; calls by dose curve; also: nearly all actives have a fitted effect of over 50% in size); settings: Potency: AChE activity
Acetylcholinesterase (Homo sapiens), sequence (P22303 whole entry, looked up): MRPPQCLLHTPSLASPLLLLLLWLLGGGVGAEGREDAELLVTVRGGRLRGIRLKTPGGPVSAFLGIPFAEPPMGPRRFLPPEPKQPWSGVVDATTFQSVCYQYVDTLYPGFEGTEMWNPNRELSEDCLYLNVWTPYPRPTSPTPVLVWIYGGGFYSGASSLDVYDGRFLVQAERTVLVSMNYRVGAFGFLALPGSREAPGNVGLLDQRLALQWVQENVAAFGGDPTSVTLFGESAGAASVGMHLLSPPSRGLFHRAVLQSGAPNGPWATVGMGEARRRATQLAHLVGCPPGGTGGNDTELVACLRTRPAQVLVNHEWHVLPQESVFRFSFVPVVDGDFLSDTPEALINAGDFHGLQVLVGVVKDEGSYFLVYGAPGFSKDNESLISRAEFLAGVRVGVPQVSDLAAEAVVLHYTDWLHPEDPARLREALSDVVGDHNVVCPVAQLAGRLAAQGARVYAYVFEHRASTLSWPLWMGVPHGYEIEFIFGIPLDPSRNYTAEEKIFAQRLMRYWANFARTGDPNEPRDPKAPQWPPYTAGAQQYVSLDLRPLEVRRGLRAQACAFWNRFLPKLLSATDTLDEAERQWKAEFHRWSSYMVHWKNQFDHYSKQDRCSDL
Summary of the method: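 Endogenous acetylcholinesterase of SH-SY5Y neuroblastoma cells is measured in situ. After overnight attachment and 30 min compound exposure, cells receive acetylthiocholine and Thiolite Green; fluorescence is read after 40 min at room temperature.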

[14] = target: Acetylcholinesterase (Homo sapiens) (UniProt P22303); assay: Acetylcholinesterase (AChE) small molecule antagonists: enzyme-based qHTS assay with human liver microsomes (AID 1347399; calls by dose curve; also: nearly all actives have a fitted effect of over 60% in size); settings: Potency: qHTS inhibition
Summary of the method: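 Recombinant human AChE (50 mU/mL in the enzyme mix) and human liver microsomes (0.25 mg/mL final) were preincubated with compound and NADPH (0.25 mg/mL final) for 30 min at 37 C. Acetylthiocholine/DTNB was then added; thiocholine was read colorimetrically after 10 min at room temperature.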

[15] = target: Acetylcholinesterase (Homo sapiens) (UniProt P22303); assay: Acetylcholinesterase (AChE) small molecule antagonists: colormetric cell-based qHTS assay (AID 1347395; calls by dose curve; also: nearly all actives have a fitted effect of over 30% in size)
Summary of the method: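 Homogeneous whole-cell format. SH-SY5Y cells seeded overnight, dosed with compound (30 min, 37 C, 5% CO2), then given DTNB/acetylthiocholine cocktail for 90 min at 37 C; colorimetric signal.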

[16] = target: Acetylcholinesterase (Homo sapiens) (UniProt P22303); assay: Acetylcholinesterase (AChE) small molecule antagonists: enzyme-based qHTS assay (AID 1347397; calls by dose curve; also: nearly all actives have a fitted effect of over 55% in size); settings: Potency: AChE enzyme activity inhibition
Summary of the method: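 Enzyme inhibition was scored from DTNB-detected thiocholine formed by recombinant human AChE acting on acetylthiocholine. The 30 min compound preincubation and 10 min substrate reaction were both run at room temperature, with DMSO as vehicle control.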

[17] = target: Cytochrome P450 2D6 (Homo sapiens) (UniProt P10635); assay: Cytochrome P450 Family 2 Subfamily D Member 6 (CYP2D6) small molecule antagonists: luciferase reporter qHTS assay (AID 1671196); also: nearly all actives have a fitted effect of over 50% in size; also: potency is read from the fitted curve at half-maximal effect
Cytochrome P450 2D6 (Homo sapiens), sequence (P10635 whole entry, looked up): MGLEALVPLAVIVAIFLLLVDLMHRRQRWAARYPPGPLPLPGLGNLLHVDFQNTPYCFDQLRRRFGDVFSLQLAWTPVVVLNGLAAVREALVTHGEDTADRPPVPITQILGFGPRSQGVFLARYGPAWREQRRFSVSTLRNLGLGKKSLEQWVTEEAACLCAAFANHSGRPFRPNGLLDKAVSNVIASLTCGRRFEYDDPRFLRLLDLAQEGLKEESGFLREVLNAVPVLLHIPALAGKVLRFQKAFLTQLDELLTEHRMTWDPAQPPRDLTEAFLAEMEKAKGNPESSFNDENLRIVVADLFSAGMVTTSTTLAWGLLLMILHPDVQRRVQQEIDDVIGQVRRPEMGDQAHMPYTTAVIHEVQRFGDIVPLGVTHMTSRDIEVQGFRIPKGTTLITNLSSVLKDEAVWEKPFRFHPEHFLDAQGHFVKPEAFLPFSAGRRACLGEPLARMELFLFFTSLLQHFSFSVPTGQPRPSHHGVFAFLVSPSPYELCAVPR
Summary of the method: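 Each well received CYP2D6 with its proluciferin substrate and chemical, sat 10 min, then got NADPH regeneration solution for 1 h at room temperature. Luminescence in RLU served as the activity measure.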

[18] = target: Nuclear receptor subfamily 1 group I member 2 (Rattus norvegicus) (UniProt Q9R1A7); assay: Rat pregnane X receptor (rPXR) activation by small molecules, qHTS assay (AID 1346983); settings: rPXR luciferase reporter cells, One-Glo luminescence, 24 h; stronger effect = higher value; also: nearly all actives have a fitted effect of over 20% in size
Nuclear receptor subfamily 1 group I member 2 (Rattus norvegicus), sequence (Q9R1A7 whole entry, looked up): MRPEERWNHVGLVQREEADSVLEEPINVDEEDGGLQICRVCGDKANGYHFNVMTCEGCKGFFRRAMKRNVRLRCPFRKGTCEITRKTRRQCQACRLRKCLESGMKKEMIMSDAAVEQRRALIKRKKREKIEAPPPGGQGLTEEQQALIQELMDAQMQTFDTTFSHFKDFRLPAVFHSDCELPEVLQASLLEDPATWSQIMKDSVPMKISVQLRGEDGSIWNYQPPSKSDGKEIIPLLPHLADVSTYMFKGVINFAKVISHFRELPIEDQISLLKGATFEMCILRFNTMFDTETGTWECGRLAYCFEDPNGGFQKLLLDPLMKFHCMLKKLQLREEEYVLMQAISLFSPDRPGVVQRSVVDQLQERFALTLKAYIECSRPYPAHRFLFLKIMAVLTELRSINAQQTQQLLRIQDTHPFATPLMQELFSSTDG
Summary of the method: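 Cell-based rPXR activation assay: rPXR cells, 2,000 per well, rested 5hr at 37 C, then exposed to compounds in DMSO for 24 hr at 37 C. Luciferase activity read by One-Glo luminescence after 30 min at room temperature.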

[19] = target: Nuclear receptor subfamily 1 group I member 2 (Homo sapiens) (UniProt O75469); assay: CYP3A4 induction through human pregnane X receptor (PXR) by small molecules, qHTS assay (AID 1346984); also: nearly all actives have a fitted effect of over 40% in size
Summary of the method: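 Readings come from a luciferase reporter: DPX-2 cells, which are HepG2 cotransfected with PXR and a CYP3A4-promoter construct, were exposed to test compounds for 24 h at 37C before One-Glo detection.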

[20] = target: Nuclear receptor subfamily 1 group I member 2 (Homo sapiens) (UniProt O75469); assay: Human pregnane X receptor (PXR) activation by small molecules, qHTS assay (AID 1346985); also: nearly all actives have a fitted effect of over 40% in size
Summary of the method: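 DPX-2 cells (HepG2 co-transfected with a PXR response element and a CYP3A4-promoter luciferase construct) were seeded at 2,000 per well, rested 5 hr at 37C, then exposed to DMSO-dissolved compounds for 24 hr. Activation was read as luciferase luminescence.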
% is scaled to controls: 0 for no effect and ±100 for the full control effect.

CC(C)C1(C)N=C(c2nc3ccccc3cc2C(=O)O)NC1=O (stereo not given)
inactive: Potency [1] | Potency [2] | outcome [3] | Potency [4] | outcome [5] | Potency [6] | Potency [7] | outcome [8] | Potency [9] | outcome [10] | Potency [11] | Potency [12] | Potency [13] | Potency [14]

CCN(CC)c1ccccc1
inactive: Potency [1] | Potency [2] | outcome [3] | Potency [4] | outcome [5] | Potency [6] | Potency [7] | outcome [8] | Potency [9] | outcome [10] | Potency [11] | Potency [12] | Potency [15] | Potency [16] | Potency [13] | Potency [14] | Potency [17]

CCCCCCCCCl
inactive: Potency [1] | Potency [2] | outcome [3] | Potency [4] | outcome [5] | Potency [6] | Potency [7] | outcome [8] | Potency [9] | outcome [10] | Potency [11] | Potency [15] | Potency [16] | Potency [13] | Potency [14]
63.1 µM (active) and inactive: Potency [12]

NCCc1ccc(O)cc1
inactive: Potency [2] | outcome [3] | Potency [4] | outcome [5] | Potency [6] | Potency [7] | outcome [8] | Potency [9] | outcome [10] | Potency [11] | Potency [12] | Potency [13] | Potency [14]
21.5 µM (active) and inactive: Potency [1]

CC(Br)C(=O)O (stereo not given)
inactive: Potency [1] | Potency [2] | outcome [3] | Potency [4] | outcome [5] | Potency [6] | Potency [7] | outcome [8] | Potency [9] | Potency [11] | Potency [12] | Potency [15] | Potency [16] | Potency [13] | Potency [14]

ClCCBr
inactive: Potency [1] | Potency [2] | outcome [3] | Potency [4] | outcome [5] | Potency [6] | outcome [8] | Potency [9] | outcome [10] | Potency [11] | Potency [12] | Potency [15] | Potency [16] | Potency [13] | Potency [14]
35.5 µM (active) and inactive: Potency [17]

CC(=O)C=C(C)C
inactive: Potency [1] | Potency [2] | outcome [3] | Potency [4] | outcome [5] | Potency [6] | Potency [7] | outcome [8] | Potency [9] | Potency [11] | Potency [12] | Potency [15] | Potency [16] | Potency [13] | Potency [14] | Potency [17]

COP(N)(=O)SC (stereo not given)
inactive: Potency [1] | Potency [2] | outcome [3] | Potency [4] | outcome [5] | Potency [6] | Potency [7] | outcome [8] | Potency [9] | Potency [11] | Potency [12] | Potency [14] | Potency [17]

Cc1ccc(N)cc1N
inactive: Potency [1] | Potency [2] | outcome [3] | Potency [4] | outcome [5] | Potency [6] | Potency [7] | outcome [8] | Potency [9] | Potency [11] | Potency [12] | Potency [16] | Potency [13] | Potency [14]

Cc1cc(Cl)ccc1O
inactive: Potency [1] | Potency [2] | outcome [3] | Potency [4] | outcome [5] | Potency [6] | Potency [7] | outcome [8] | Potency [9] | outcome [10] | Potency [11] | Potency [12] | Potency [15] | Potency [16] | Potency [13] | Potency [14]
active: Potency [17] 19.4 µM and 12.6 µM

C=CC(N)=O
inactive: Potency [1] | Potency [2] | outcome [3] | Potency [4] | outcome [5] | Potency [6] | Potency [7] | outcome [8] | Potency [9] | Potency [11] | Potency [12]

CCC[CH2][Sn]([Cl])([Cl])[Cl]
inactive: Potency [1] | Potency [2] | outcome [3] | Potency [4] | outcome [5] | Potency [6] | Potency [7] | outcome [8] | Potency [9] | outcome [10] | Potency [11] | Potency [12] | Potency [15] | Potency [16] | Potency [13] | Potency [14] | Potency [17]

COC(=O)NC(=S)Nc1ccccc1NC(=S)NC(=O)OC
active: Potency [12] 61.1 µM and 48.6 µM
inactive: Potency [1] | Potency [2] | outcome [3] | Potency [4] | outcome [5] | Potency [6] | Potency [7] | outcome [8] | Potency [9] | Potency [11] | Potency [15] | Potency [13] | Potency [14] | Potency [17]

C1CN2CCN1CC2
inactive and 34.7 µM (active): Potency [6]
inactive: Potency [1] | Potency [2] | outcome [3] | Potency [4] | outcome [5] | Potency [7] | outcome [8] | Potency [9] | outcome [10] | Potency [11] | Potency [12] | Potency [15] | Potency [13] | Potency [14] | Potency [17]

c1ccc(-c2ccccc2)cc1
inactive: Potency [1] | Potency [2] | outcome [3] | Potency [4] | outcome [5] | Potency [6] | Potency [7] | outcome [8] | Potency [9] | outcome [10] | Potency [11] | Potency [12] | Potency [16] | Potency [13] | Potency [14] | Potency [17]

CN=C=S
30.9 µM (active) and inactive: Potency [12]
inactive: Potency [1] | Potency [2] | outcome [3] | Potency [4] | outcome [5] | Potency [6] | outcome [8] | Potency [9] | outcome [10] | Potency [11] | Potency [15] | Potency [16] | Potency [13] | Potency [14]

O=[N+]([O-])c1ccccc1
inactive: Potency [1] | Potency [2] | outcome [3] | Potency [4] | outcome [5] | Potency [6] | outcome [8] | Potency [9] | outcome [10] | Potency [11] | Potency [12] | max activation [18] 7.19% | outcome [19] | Potency [20] | Potency [16] | Potency [13] | Potency [14]
16.4 µM (active) and inactive: Potency [17]
